# Assay results as given in PubChem BioAssay (Tox21).
# Several values for one entry are separate records, joined by “and”; a condition that tells them apart may be missing. Equal values may be shown once. Results filed as inconclusive are left out. Entries that show only a call come without a potency. Unmarked numbers belong to inactive results. Activity calls are given as the source filed them. Calls come from the whole dose curve; as a rule, active = well fitted inhibition curve with a large enough effect in the repeat runs; inconclusive = weak or mixed curves; inactive = flat fitted curve, though single readings scatter.
# Test: qHTS assay to identify small molecule HDAC inhibitors (AID 1259364); note: nearly all actives have a fitted effect of over 45% in size; for activity change, negative = inhibition: top concentration of the series differs between compounds
# Details: HCT-116 HDAC-Glo I/II luminescence, 2 h; series mostly up to 92.4 µM
# Source text: U.S. Tox21 Program National Center for Advancing Translational Sciences [NCATS] NIH Chemical Genomics Center [NCGC] U.S. Environmental Protection Agency [EPA] National Institutes of Environmental Health Sciences [NIEHS] National Toxicology Program [NTP] U.S. Food and Drug Administration [FDA] Tox21 Assay Overview: Histone deacetylases (HDACs) are a group of epigenetic enzymes that regulate gene expression by histone deacetylation. HDACs are capable of introducing epigenetic modifications and such aberrations contribute to the onset and progression of several human diseases, thus making HDACs a popular therapeutic target. For identifying endogenous class I/II HDAC inhibitors a homogenous, luminogenic HDAC I/II cell based assay was used to measure the relative activity of class I and II HDACs from cells. Wild type HCT-116 cells were used to screen Tox21 libraries for identifying class I/II HDAC inhibitors.
# Tox21 Assay Protocol Summary: HCT-116 cells were dispensed at 1,500 per well in 5uL of culture medium into white solid bottom 1536-well plates (Greiner Bio-One, Monroe, NC) using a Multidrop Combi (Thermo Scientific, Waltham, MA) dispenser. The assay plates were incubated at 37 C and 5% CO2 for an overnight, and then 23nL of compounds dissolved in DMSO and positive control were transferred using a Pintool station (Wako, San Diego, CA). The assay plates were incubated at 37C and 5% CO2 for 2hr. After compound treatment, 4uL of HDAC-Glo reagent (Promega Corporation, Madison, WI) was added to each well of the assay plates using Flying Reagent Dispenser (FRD, Aurora Discovery, San Diego, CA) and incubated the assay plates at room temperature for 30min. The luminescence signal was quantified using a ViewLux plate reader (Perkin Elmer, Shelton, CT).
# Potency is the fitted concentration of half-maximal effect.
Compound,Potency,"activity change, negative = inhibition"
COP(=S)(OC)Oc1nc(Cl)c(Cl)cc1Cl,inactive,
c1ccc(N=NNc2ccccc2)cc1,15.9 µM (active) and 24.3 µM (active),
CCN(CC)CCc1c[nH]c2ccccc12,inactive,
S=C=NCCc1ccccc1,inactive,
CCCCCCCc1ccc(O)cc1,inactive,
C[C@]12CC[C@H]3[C@@H](CCC4=CC(=O)CC[C@@H]43)[C@@H]1CC[C@@H]2OC(=O)CCc1ccco1,inactive,
CC(=O)[O-].CC(=O)[O-].CC(=O)[O-].[Sb+3],,2.54% [at 3.27 µM]
CC(C)Br,inactive,
Nc1nc(N)c(N)c(N)n1,inactive,
N#Cc1ccc(N(CC(N)=O)CC(F)(F)F)cc1C(F)(F)F,inactive,
O.O.O.O.O.O.O.O=S(=O)([O-])[O-].[Co+2],inactive,
CN,inactive,
CN1[C@@H]2CC[C@H]1CC(O)C2 (stereo not given in full),inactive,
COC(=O)c1cc(Oc2ccc(Cl)cc2Cl)ccc1[N+](=O)[O-],inactive,
Nc1cc(Cl)ccc1Cl,inactive,
CCC[CH2][Sn]([CH2]CCC)([CH2]CCC)[CH2]CCC,inactive,
N#Cc1sc2c(=O)c3ccccc3c(=O)c=2sc1C#N,27.3 µM (active),
CN1CCc2cc3c(cc2C1O)OCO3 (stereo not given),inactive,
c1ccc2c(c1)cc1ccc3cccc4ccc2c1c34,inactive,
COC(=O)c1ccccc1S(=O)(=O)NC(=O)Nc1nc(C)nc(OC)n1,inactive,

Compound,Potency,"activity change, negative = inhibition"
[Cl][Hg][c]1ccccc1,30.6 µM (active),
O.O.O.O=C([O-])[C@H]([O-])[C@@H]([O-])C(=O)[O-].O=C([O-])[C@H]([O-])[C@@H]([O-])C(=O)[O-].[K+].[K+].[Sb+3].[Sb+3],inactive,
CC(Cl)CCl (stereo not given),inactive,
C=C(C)C(=O)[O][Sn]([CH2]CCC)([CH2]CCC)[CH2]CCC,inactive,
CCCCn1cc[n+](C)c1.[Cl][Fe-]([Cl])([Cl])[Cl],inactive,
[C-]1=CC=CC1.[Cl][Zr+2][Cl].c1cc[cH-]c1,inactive,
CC(=O)[O-].CC(=O)[O-].O.O.O.[Pb+2],inactive,
CCCCC(CC)COC(=O)OOC(C)(C)C (stereo not given),inactive,
CCCCCCCCCCCCCCn1cc[n+](C)c1,inactive,
CCN1CCC2(CC1)COc1cc3c(cc12)N(C(=O)c1ccc(-c2ccc(-c4nnc(C)o4)cc2C)cc1)CC3,inactive,
C#CC1(O)CCCCC1,inactive,
O=C1C(Cl)=C(Cl)C(=O)C(Cl)=C1Cl,inactive,
CC(Cc1ccc2c(c1)OCO2)NO (stereo not given),inactive,
Clc1ccc(C2(Cn3cncn3)OCCO2)c(Cl)c1,inactive,
CCOC(=O)CCN(SN(C)C(=O)Oc1cccc2c1OC(C)(C)C2)C(C)C,inactive,
N#CSCc1ccccc1,inactive,
CC(=O)[O-].CC(=O)[O-].[Co+2],inactive,
C=CCOC(=O)c1ccccc1N,inactive,
Cc1ccccc1OP(=O)(Oc1ccccc1C)Oc1ccccc1C,inactive,
COc1ccc2[nH]cc(CCN(C(C)C)C(C)C)c2c1,inactive,
